FMDV inh = antivirals against foot and mouth disease virus; FMDV antiviral cell-based qHTS; Potency, µM (highest dose often 57.9 µM), for inactives: at the highest dose activity change, negative = inhibition, usual class: inhibitors; 1.2% of 410,000 active; AID 1159524; calls by dose curve; tested in HEK293T cells; further: read-out not given here; potency means the concentration at half of the fitted maximal effect; nearly all actives have a fitted effect of over 45% in size
LASV entry inh = Lassa virus entry inhibition; Lassa virus pseudotype entry inhibition, cell reporter; Potency, µM (titrated, usually from 37.9 µM), without a hit: at the top dose activity change, negative = inhibition, usual class: inhibitors; 1.2% of 300,000 active; calls by dose curve; tested in HEK293 cells; further: potency means the concentration at half of the fitted maximal effect; nearly all actives have a fitted effect of over 50% in size
Marburg entry inh = inhibitors of Marburg virus binding or cell entry; Marburg virus pseudotyped entry inhibition, cell reporter; 1.8% of 300,000 active; Potency, µM (series often up to 37.8 µM), without a hit: at the highest dose activity change, negative = inhibition, usual class: inhibitors; calls by dose curve; tested in HEK293 cells; further: potency means the concentration at half of the fitted maximal effect
HCMV inh = blocks human cytomegalovirus replication; HFF cells, HCMV-luciferase reporter, 72 h; hits give low values; activity change, negative = inhibition, % at 57.5 µM; 4.5% of 410,000 active; in the data active means activity change below about -60%; inconclusive means no clear call, values can overlap the other calls; inactive means above about -39%
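Cell-based, HFFs, 1000 cells/well, 16 h 37C; cpds in DMSO + HCMV-luc, MOI 1 PFU/cell; 72 h 37C; OneGlo luminescence after 5 min RT; norm. to buffer vs Salinomycin 10uM.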
HCV inh = HCV inhibition; Huh7.5.1 HCVcc-Cre infection, luciferase reporter, 44 h; Potency, µM (doses to about 41.8 µM), without a hit: at the top dose activity change, negative = inhibition, actives largely listed as inhibitors; 3.4% of 340,000 active; AID 651820; active means well fitted inhibition curve with a large enough effect; inconclusive means small, poorly fitted or top-dose-only effect, or another doubt; inactive means no such curve, though single readings can be large or run the other way; further: potency means the concentration at half of the fitted maximal effect
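Compounds are dispensed onto cells plated 4 h earlier at 1,000 per well, with HCVcc-Cre virus (about 0.5 moi) added next. Following 44 h of culture, luminescent signal is measured for 15 sec after 15 min with substrate at room temperature.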
Numbers without * were called inactive; u = inconclusive; x = no result shown; [ ] = remark or other dose. Only some compounds are listed: those with a hit (about 7.9% of all), similar ones and a draw of the others. On the % scale 0 is the no-effect control and ±100 the full control effect.

SMILES	FMDV inh	LASV entry inh	Marburg entry inh	HCMV inh	HCV inh
C=CCN1CC(O)=C(c2ccccc2)C1=N	x	-3%	6%	-69*	18%
CC(C)CNC(=O)CSc1nc(-c2cccs2)cc(C(F)(F)F)n1	u	u	-26%[46.1 µM]	-68*	-28%
COc1ccc(Cn2c(CNS(=O)(=O)c3ccc4c(c3)CCCC4)nc3cccnc32)cc1	75%	-10%[46.1 µM]	x	1	x
O=C1CC(C(=O)N2CCOc3ccc(CN4CCC(Oc5cccnc5)CC4)cc3C2)c2ccccc21 (stereo not drawn)	-18%	x	x	x	x
CN(CCO)C(=O)c1cn(C2CCCN(Cc3ccc(C(F)(F)F)cc3)C2)nn1 (stereo not drawn)	-16%	x	x	x	x
O=C(NC(c1ccccc1)c1ccc2ccccc2n1)C1CCN(CCOc2ccc(Cl)cc2)CC1 (stereo not drawn)	32µM*	x	x	-11	x
CCN(CC)CC(=O)Nc1sc2c(c1C(=O)c1ccccc1OC)CCC2	0%	11µM*	u	-13	u
CCCc1cc(=O)oc2cc(OCC(=O)NCCc3c[nH]c4ccc(OC)cc34)ccc12	-22%	x	x	-5	18µM*
COc1ccccc1-c1cc(NC(=O)COc2ccc(C)c(C)c2)n(-c2ccccc2)n1	3%	5%[46.1 µM]	x	61	x
Cc1ccc(C)c(N2CCN(CCCNC(=O)Cn3ncc4c5ccccc5n(C)c4c3=O)CC2)c1	-12%	1%[46.1 µM]	-9%[46.1 µM]	-60*	x
Cc1ccc(NC(=O)C2CCN(S(=O)(=O)c3ccc4c(c3)OCCCO4)CC2)nc1	u	-2%[46.1 µM]	-12%	-63*	u
CCC(C)NC(=O)Cn1c(=O)n(-c2cc(OC)cc(OC)c2)c(=O)c2ccccc21 (stereo not drawn)	0%	-4%[46.1 µM]	28%[46.1 µM]	6	x
COc1ccccc1CNc1ccc(-c2nc(-c3cccnc3)no2)cc1[N+](=O)[O-]	3%	1%[46.1 µM]	-1%[46.1 µM]	8	x
CCCCC[C@@H](/C=C/C1C(=O)C=C[C@H]1C/C=C\CCCC(=O)OC)OC(C)=O (stereo partly drawn)	28µM*	x	x	2	-9%[8.37 µM]
Cc1cc(Br)cn2c(Cc3cccc(Cl)c3)c(-c3ccco3)nc12	-18%	x	x	4	x
CCOc1ccccc1CNC(=O)C1CCN(S(=O)(=O)c2c(C)noc2/C=C/c2ccc(C)cc2)CC1	-4%	u	x	u	x
O=S(=O)(c1ccc(NC(=S)N2CCN(c3ccc(O)cc3)CC2)cc1)N1CCOCC1	-22%	-15%	-5%[46.1 µM]	-63*	u
O=C(Nc1cccc(C(=O)O)c1)/C(=C/c1ccc([N+](=O)[O-])cc1)NC(=O)c1ccccc1	-17%	x	x	24	12%
CCOC(=O)c1cnc2c(ccc3ccccc32)c1Nc1ccccc1O	7%	2%[46.1 µM]	11%[46.1 µM]	3	x
CCN(C(=O)CSc1nc(-c2ccccc2)no1)c1cccc(C)c1	u	0%[46.1 µM]	-26%[46.1 µM]	-107*	x
COc1ccc(C(=O)NC(Nc2ccccc2)C(Cl)(Cl)Cl)cc1 (stereo not drawn)	-24%	-27%	-17%	u	7.9µM*
c1ccc(Cn2c(-c3ccccc3)c[n+]3c2SCCC3)cc1	-13%	u	u	u	2.5µM*
O=C(COC(=O)C12CC3CC(CC(C3)C1)C2)Nc1ccc2[nH]c(=O)[nH]c2c1	27%	u	-1%[46.1 µM]	x	4%
CCCN1CCc2cc(O)cc3c2C1Cc1ccc(O)c(O)c1-3 (stereo not drawn)	-5%	x	35µM*	x	x
COc1cccc(-n2c(=O)c3sc4ccccc4c3n(CC(=O)Nc3ccc(F)cc3F)c2=O)c1	1%	0%[46.1 µM]	9%[46.1 µM]	-70*	x
SMILES	FMDV inh	LASV entry inh	Marburg entry inh	HCMV inh	HCV inh
COc1cccc(-n2c(SCc3cccc(C)c3)nc3c([nH]c4ccccc43)c2=O)c1	0%	u	x	6	x
Cc1ccccc1-n1c(O)c(C=Nc2ccc3c(c2)OCO3)c(=O)[nH]c1=O	-15%	8%	15%	4	19%
Cc1ccc(S(=O)(=O)N(CC(O)Cn2c3ccccc3c3ccccc32)c2cccc(C(N)=O)c2)cc1 (stereo not drawn)	u	u	u	-80*	x
N#C/C(=C\c1c(Oc2ccc(F)cc2)nc2ccccn2c1=O)c1nc2ccccc2s1	-12%	u	u	0	x
CCCCOc1ccc(C(=O)N/C(=C\c2ccc(Br)cc2)C(=O)NC2CCCCC2)cc1	5%	-21%[46.1 µM]	x	-4	x
Nc1ccc(N2CCN(c3ccc(Cl)c(Cl)c3)CC2)cc1	0%	-25%	3%	-85*	u
Nc1nc(CCl)nc(Nc2cccc3ccccc23)n1	u	x	x	-98*	0.56µM*
CC(=O)Nc1ccc(-c2csc(Nc3cccc(C)n3)n2)cc1	27%	u	-15%	7	13µM*
Cc1cc(C)nc(SCc2nnc(SCC(=O)Nc3nccs3)n2C)n1	-17%	0%	u	8	5%
CC(=O)Nc1ccc2c(c1)Cc1c(F)cccc1-2	98%	u	8%	7	10µM*
CCN(c1ccccc1)S(=O)(=O)c1ccc(Cl)c(NC(=O)CN2CCCCCC2)c1	u	u	u	u	14µM*
CCOCCCNC(=O)c1ccc2c(=O)n(CCc3ccccc3)c(=O)[nH]c2c1	8%	u	25%[46.1 µM]	9	x
CCn1cc(C(=O)O)c(=O)c2cc(F)c(N3CCN(C(=O)Nc4ccccc4)CC3)cc21	-25%	11%	11%	-84*	-23%
COC(=O)c1ccc(COc2ccccc2/C=N/NS(=O)(=O)c2ccc(C)cc2)cc1	59%	-31%[14.3 µM]	u	-94*	x
COC(=O)c1c(SC)nc2ccccc2c1OCc1ccc(C)cc1	1%	29%[46.1 µM]	x	-17	x
CCN(CC)C(=O)c1cc(S(=O)(=O)N2CCCCC2)c[nH]1	-14%	x	x	0	-15%
Nc1ncnc2n[nH]c(Nc3ccc(F)cc3)c12	-23%	2%	-11%	x	x
Cc1cccc(-c2nc3ccccc3n2Cc2ccccc2)c1	-29%	u	-28%[46.1 µM]	-19	x
Cc1ccc(C)c(N/C(N)=N/c2nc(C)cc(C)n2)c1	u	-14%	u	-21	u
Cc1ccc(NC(=O)c2ccc(NCCN)c([N+](=O)[O-])c2)cc1Cl	12%	14%	u	-82*	14µM*
CCC(=O)c1ccc(OCC(O)CN(C)C2CCCCC2)cc1 (stereo not drawn)	0%	2%	u	25	u
CC(C)NC(=O)c1nnc2n1CCN(Cc1cccc3c1OCO3)C2	x	x	x	-13	x
